Screening results from PubChem.
This is a sample that favours compounds with a hit; in the whole collection about 3% have one here.
TWEAK Fn14 block – TWEAK-Fn14 signaling inhibition; TWEAK-stimulated Fn14 reporter cells, luciferase luminescence, 8 h; AID 1159606; inhibition, % at 10 µM; actives 2% (n = 360,000); in the data active = inhibition above about 50%
MITF act – MITF TRPM1 promoter activation in melanoma cells | actives 0.75% (n = 300,000) | activation, % at 12.5 µM | AID 588334 | SK-MEL-5 TRPM1-promoter luciferase, 24 h; % of positive control, neutral wells = 0;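 active = mean activation of at least 80% with every replicate also reaching 80%; inconclusive = mean reaches 80% but some replicate falls short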
LMP1 NFkB inh – Epstein-Barr LMP1 NF-kappaB reporter inhibition; LMP1-induced NF-kappaB luciferase reporter cells, luminescence; inhibition, % at 12.5 µM; actives 0.69% (n = 350,000); in the data active = inhibition above about 41%; inconclusive = no clear call, values can overlap the other calls
TRPM1 prom inh – reduces MITF-dependent TRPM1 promoter luciferase signal. SK-MEL-5 TRPM1 promoter luciferase, 24 h. inhibition, % at 12.5 µM. actives 0.83% (n = 330,000);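 active = mean inhibition across replicates of 60% or more, whatever share of single replicates reaches that level; inconclusive = some that reach 60%, reason not given; inactive = mean inhibition across replicates below 60%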
TROY signal inh – blocks TROY-dependent signaling in reporter cells; actives 0.98% (n = 360,000); AID 1347056; Q293 LMP1-TROYcd NF-kB luciferase reporter, 4 h; inhibition, % at 10 µM;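 active = compounds whose plate-normalised and pattern-corrected inhibition of the luciferase reporter signal at the single screening dose is 50% or more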
LGR2 antag – inhibitors of bursicon-induced Drosophila LGR2 receptor cAMP signaling. HEK293 LGR2, CRE-luciferase, bursicon-stimulated, 4 h. inhibition, % at 9.99 µM. actives 0.35% (n = 380,000). AID 720647;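 active = drop in luminescence signal, shown as inhibition above about 50% in the replicate tests, limit read from the data, passing the limit was not always enough; inconclusive = probably only some replicates passing the limit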;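 also: agonist challenge used bursicon conditioned medium at about half maximal strength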
Large screens that a line does not name were inactive; ! = not active in a repeat.

COc1ccccc1N1CCN(C(=O)CSc2ncccc2-c2nc3ccccc3[nH]2)CC1	TWEAK Fn14 block 56
Cc1ccsc1/C=N/NC(=O)c1ccc2ccccc2c1	none
Cc1cccc(-c2cc3c(nn2)-c2ccccc2C3=O)c1	TWEAK Fn14 block 50.3
COc1ccc(NC(=O)c2cc3ccccc3o2)cc1OC	none
COc1cccc(-c2nc(-c3ccc4c(c3)NC(=O)CO4)cs2)c1	MITF act 105.4
CC(C)NC(=O)N1CC2(C1)[C@@H](c1ccccc1)[C@H](CO)N2C(=O)C1CCC1	none (no result: TWEAK Fn14 block, MITF act, LMP1 NFkB inh, TRPM1 prom inh, TROY signal inh)
CC(C)n1cnc2c(NCc3ccccc3)cc(N[C@H](C)CO)cc21	TRPM1 prom inh 73.3 (no result: LGR2 antag)
CN(C)CC(=O)N[C@@H]1CC[C@@H](CCn2cc(CN(C)C)nn2)O[C@@H]1CO	none (no result: TWEAK Fn14 block, MITF act, LMP1 NFkB inh, TRPM1 prom inh, TROY signal inh)
O=C(CN1CCOCC1)N/N=C/C(Br)=C\c1ccccc1	none
CC(/C=N/NC(=O)Cc1cccs1)=C\c1ccccc1	MITF act 123.6
COc1cc(NC(=O)c2noc3c2CCC3)c(OC)cc1Cl	none (no result: LGR2 antag)
COc1ccc(-c2nc(-c3ccccn3)ncc2S(C)(=O)=O)cc1	none
O=C(N/N=C/c1cn(-c2ccccc2)nc1-c1cc2ccccc2o1)c1ccncc1	TWEAK Fn14 block 69.6
O=C1OC(c2ccccc2)=N/C1=C\N1CCCCC1	MITF act 85.6
CC(C)CC(=O)Nc1ccc(-c2nc3ccccc3c(=O)o2)cc1	none
CC(=O)Nc1ccc(C(=O)Nc2ccc3c(c2)OCCO3)cc1	none (no result: LMP1 NFkB inh)
Cc1nc(SCC(=O)N2CCN(c3ccccc3)CC2)c2oc3ccccc3c2n1	TWEAK Fn14 block 52.3 (no result: LGR2 antag)
O=C1C(=O)N(c2nccs2)C(c2ccccc2)/C1=C(\O)c1ccc2c(c1)OCCO2 (centres undefined)	TRPM1 prom inh 67 (no result: LGR2 antag)
COc1ccc2c(c1)c([C@@H]1[C@H](C)[C@H]3CCCC[C@H]3CN1S(=O)(=O)c1ccc(C)cc1)cn2C	TWEAK Fn14 block 84
COc1ccccc1N1CCN(C(=O)CSc2ncnc3scc(-c4ccccc4)c23)CC1	none
CCc1ccc(S(=O)(=O)Nc2cc(SCC(=O)O)c(O)c3ccccc23)cc1	TWEAK Fn14 block 83.0, TROY signal inh 60.0
O=C(C1CCOCC1)N1CC(=O)N2[C@@H](CO)[C@@H](c3ccc(C#CC4CCCCC4)cc3)[C@@H]2C1	none (no result: TWEAK Fn14 block, MITF act, LMP1 NFkB inh, TRPM1 prom inh, TROY signal inh)
Cc1ccc(NC(=O)CN2CCCC2c2cccn2C)c(Br)c1 (centres undefined)	MITF act 108.7
CCOC(=O)Oc1c(OC)cc(C(=O)O[C@@H]2C[C@@H]3CN4CCc5c([nH]c6cc(OC)ccc56)[C@H]4C[C@@H]3[C@H](C(=O)OC)[C@H]2OC)cc1OC	LMP1 NFkB inh 46
C[C@H]1CN([C@@H](C)CO)C(=O)c2c(c3ccccc3n2C)-c2ccccc2CO[C@@H]1CN(C)C(=O)Nc1cccc(Cl)c1Cl	none (no result: TWEAK Fn14 block, MITF act, LMP1 NFkB inh, TRPM1 prom inh, TROY signal inh)
Cc1c(C#N)c(NC(=O)CCl)n(Cc2cccs2)c1C	TRPM1 prom inh 77 (no result: LGR2 antag)
COc1ccc(Oc2ccc(/C=C/C(=O)c3ccc(O)cc3)cc2[N+](=O)[O-])cc1	TWEAK Fn14 block 69, TRPM1 prom inh 81, TROY signal inh 77 (no result: LGR2 antag)
C[C@@H]1CCCCO[C@H](CN(C)C(=O)c2ccncc2)[C@@H](C)CN([C@@H](C)CO)C(=O)c2cc(NC(=O)c3ccccc3)ccc2O1	none (no result: TWEAK Fn14 block, MITF act, LMP1 NFkB inh, TRPM1 prom inh, TROY signal inh)
CCn1cc(C2Nc3ccccc3C(=O)N2O)c(C)n1 (centres undefined)	LMP1 NFkB inh 47
Cc1ccc(-c2nc3ccccc3s2)cc1S(=O)(=O)N1CCOCC1	none (no result: LGR2 antag)
COc1ccc(/C(N)=N/OC(=O)c2ccco2)cc1	TWEAK Fn14 block 64, TROY signal inh 56, LGR2 antag 69
Cc1ccc(Sc2ncnc3onc(C)c23)cc1	none (no result: LGR2 antag)
CC(=O)NC(CC(=O)Nc1ccc2c(c1)OCCO2)c1ccccc1 (centres undefined)	none
COc1ccccc1C(C[N+](=O)[O-])c1c(N)n(C)c(=O)n(C)c1=O (centres undefined)	TWEAK Fn14 block 52, LGR2 antag 69 (no result: MITF act, LMP1 NFkB inh, TRPM1 prom inh)
Cc1nn(C)cc1C(=O)Nc1ccc2c(c1)OCCO2	TWEAK Fn14 block 66 (no result: MITF act)
CN(C)C(=O)c1cccc(-c2ccc([C@H]3[C@H](CO)N4CCCCN(C(=O)C5CCC5)C[C@@H]34)cc2)c1	none (no result: TWEAK Fn14 block, MITF act, LMP1 NFkB inh, TRPM1 prom inh, TROY signal inh)
Cc1noc(C)c1NC(=O)Nc1ccc2c(c1)CC(=O)N([C@H](C)CO)C[C@@H](C)[C@@H](CN(C)Cc1ccc(Cl)c(Cl)c1)O2	none (no result: TWEAK Fn14 block, MITF act, LMP1 NFkB inh, TRPM1 prom inh, TROY signal inh)
COc1ccc(S(=O)(=O)Nc2cccc3c2O[C@H](CN(C)C)[C@H](C)CN([C@@H](C)CO)C3=O)cc1	none (no result: TWEAK Fn14 block, MITF act, LMP1 NFkB inh, TRPM1 prom inh, TROY signal inh)
CCOC(=O)C(=Cc1cc(=O)c(OC)co1)C(=O)OCC	TWEAK Fn14 block 98.1, TRPM1 prom inh 98.1, LGR2 antag inconclusive
CO[C@H]1CN(C)C(=O)c2cc(NC(C)=O)ccc2OC[C@H](C)N(Cc2ccccc2C(=O)O)C[C@@H]1C	none (no result: TWEAK Fn14 block, MITF act, LMP1 NFkB inh, TRPM1 prom inh, TROY signal inh)
N#Cc1cc(-c2ccccc2)nc(Oc2ccccc2)n1	TWEAK Fn14 block 61
CC(C)CC(=O)Nc1ccc(-c2nc3ccccc3c(=O)[nH]2)cc1	TWEAK Fn14 block 60.8 (no result: LGR2 antag)
CCCNC(=O)N(C)C[C@@H]1Oc2cc(-c3ccncc3)ccc2S(=O)(=O)N([C@@H](C)CO)C[C@H]1C	none (no result: TWEAK Fn14 block, MITF act, LMP1 NFkB inh, TRPM1 prom inh, TROY signal inh)
O=C1c2ccccc2C(Nc2ccc3c(c2)OCCO3)N1c1ccccn1 (centres undefined)	TWEAK Fn14 block 62.6
COc1ccc(-c2cnc3c(c2)C(=O)N([C@@H](C)CO)C[C@@H](C)[C@@H](CN(C)C(=O)NC2CCCC2)O3)cc1	none (no result: TWEAK Fn14 block, MITF act, LMP1 NFkB inh, TRPM1 prom inh, TROY signal inh)
C[C@H]1CN([C@@H](C)CO)C(=O)Cc2cc(N(C)C)ccc2O[C@@H]1CN(C)S(=O)(=O)c1cccs1	none (no result: TWEAK Fn14 block, MITF act, LMP1 NFkB inh, TRPM1 prom inh, TROY signal inh)
O=C(N/N=C/c1cccc([N+](=O)[O-])c1)c1cc(-c2ccc3c4c(cccc24)CC3)n[nH]1	none
CC(Oc1cc2oc(=O)cc(-c3ccccc3)c2cc1Cl)C(=O)NCC1CCC(C(=O)O)CC1 (centres undefined)	none (no result: LGR2 antag)
c1csc(CSc2nc3ccccc3s2)c1	MITF act 97.9 (no result: LGR2 antag)
CCC(=O)Nc1ccc2c(c1)C(=O)N(C)C[C@H](OC)[C@@H](C)CN(CCC(F)(F)F)[C@@H](C)CO2	none (no result: TWEAK Fn14 block, MITF act, LMP1 NFkB inh, TRPM1 prom inh, TROY signal inh)
COc1ccc(C(Nc2ccccn2)c2oc(CO)cc(=O)c2O)cc1 (centres undefined)	LMP1 NFkB inh 68
N#C/C(=C(/O)c1ccc([N+](=O)[O-])o1)c1nc2ccccc2[nH]1	TRPM1 prom inh 87.5, TROY signal inh 50.0
CCCN(C)C[C@@H]1Oc2cc(-c3cccc(C#N)c3)ccc2S(=O)(=O)N([C@H](C)CO)C[C@@H]1C	none (no result: TWEAK Fn14 block, MITF act, LMP1 NFkB inh, TRPM1 prom inh, TROY signal inh)
C[C@H]1CCCCO[C@H](CN(C)Cc2ccncc2)[C@@H](C)CN([C@@H](C)CO)C(=O)c2cc(NC(=O)CCCN(C)C)ccc2O1	none (no result: TWEAK Fn14 block, MITF act, LMP1 NFkB inh, TRPM1 prom inh, TROY signal inh)
COc1ccc(-c2nc(NC(=O)C3CC(=O)N(c4ccc5c(c4)OCCO5)C3)sc2C)cc1 (centres undefined)	TWEAK Fn14 block 82
c1cnc2c(c1)ccc1cccnc12	TRPM1 prom inh 79!
COc1ccc(-c2cc(CNC(=O)CCl)on2)cc1	TWEAK Fn14 block 76 (no result: TROY signal inh)
CC(=O)c1cccc(NC(=O)CSc2nc(N3CCCCC3)nc(N3CCCCC3)n2)c1	TWEAK Fn14 block 54.3, TROY signal inh 56.7 (no result: LGR2 antag)
Cc1c(/C=N/NC(=O)c2ccc(O)cc2)c2ccccn2c1C(=O)c1ccc(F)cc1	TWEAK Fn14 block 54
